The list is not random: actives were taken first. Their share in the collection is about 13%.
RAM network inh: inhibitors of the yeast RAM network. S. cerevisiae dse1pr::URA3 reporter, 5-FOA growth OD615, 2 d; analog-sensitive cbk1-as2 kinase mutant strain. inhibition, % at 50 µM. hit rate 1.8% among 190,000. AID 868;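 active means inhibition above a set limit, 3 SD over mean compound inhibition, cut at about 8.4% in these data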;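 further: inhibition rescues growth on 5-FOA so higher OD means more RAM inhibition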
CHOP inh: inhibitors of CHOP induction in ER stress response. CHO-K1 CHOP-promoter luciferase, tunicamycin-induced, 15-18 h. inhibition, % at 10 µM. hit rate 3.8% among 220,000;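 active means compounds that reduced the stress-induced luciferase reporter signal by more than about 70% of percent inhibition, limit read from the data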
WT yeast gro inh: growth inhibition of WT yeast, mitochondrial fusion screen. mitochondrial fusion phenotypic screen, WT strain. inhibition, % at 10 µM. hit rate 2.1% among 190,000. AID 1362; in the data active means inhibition above about 58%; tested in S. cerevisiae
L major viab: Leishmania major promastigote growth inhibition. Leishmania major promastigotes, resazurin fluorescence viability. inhibition, % at 10 µM. hit rate 9% among 200,000. AID 1063; in the data active means inhibition above about 50%;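 further: promastigotes grown with compound for 44 hours at 28 °C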
Large screens that a line does not name were inactive.

Cc1onc(-c2ccccc2)c1C(=O)N/N=C/c1cc2c(cc1Br)OCO2	L major viab 100
COc1ccc(O[C@H]2C=C[C@@H](c3ccccc3)O[C@@H]2COC(=O)CC/C(C)=N/OC[C@@H](O)[C@H]2O[C@@H]3OC(C)(C)O[C@@H]3[C@H]2O)cc1	none
CCC1(CC)NC(=O)N(CC(=O)N2N=C(c3ccc(Cl)cc3)CC2c2ccco2)C1=O (centres undefined)	none
O=C(CCC(=O)c1cccs1)Nc1ccc(F)c(F)c1F	none
CCOC(=O)N1c2ccccc2Sc2ccccc21	none
c1cc2c(cc1OCCNC1CCCC1)CCC2	L major viab 76
Cc1ccc(S(=O)(=O)CCSc2nc(C)cc(C(F)(F)F)c2C#N)cc1	RAM network inh 10.2
COc1cc(C(C[N+](=O)[O-])c2c(C)[nH]c3ccccc23)ccc1O (centres undefined)	none
CC1CCc2c(sc3ncn(CC(=O)N4CCCCC4)c(=O)c23)C1 (centres undefined)	none
CC(=O)Nc1ccc(S(=O)(=O)Nc2nc3ccccc3nc2N2CCCCCC2)cc1	none
Cc1ccc(S(=O)(=O)/C(C#N)=C/c2ccccc2OCc2ccccc2)cc1	RAM network inh 8.6
CC1(c2ccccc2)CC(C)(C)N(C(=O)C2CCCO2)c2ccccc21 (centres undefined)	L major viab 87
CCN(CC)S(=O)(=O)c1cccc(C(=O)Nc2nc3cc4c(cc3s2)OCCO4)c1	L major viab 93 (no result: CHOP inh)
O=C(C(Cc1ccccc1)n1cccc1)N1CCN(c2ccccc2)CC1 (centres undefined)	CHOP inh 78
CC1(C)Oc2ccccc2OC1(O)c1ccc2ccccc2n1 (centres undefined)	none
CC(C)Cc1ccc(/C=C/C(=O)NC2CC2)cc1	none
CC1=CC(=Nc2c(C)n(C)n(-c3ccccc3)c2=O)C=C(C)C1=O	L major viab 72
CCOC(=O)c1ccc(Oc2nc(NC(C)(C)C)nc(N(C)C)n2)cc1	WT yeast gro inh 65
O=C(NCCN1C(=O)S/C(=C/c2cccnc2)C1=O)C1CC(=O)N(Cc2ccccc2)C1 (centres undefined)	none
CCOc1ccccc1NC(C)C(=O)Nc1cc(C(F)(F)F)ccc1N1CCOCC1 (centres undefined)	WT yeast gro inh 69
Cc1ccsc1C(=O)C1CCCN(Cc2cccn2-c2ccc(Cl)cn2)C1 (centres undefined)	L major viab 94
COc1ccc(CC(=O)Nc2ccc(C(=O)Nc3ccccc3C(=O)O)cc2)cc1OC	none
Cn1ccnc1SCCNC(=O)CCc1nnc(CCc2ccccc2)o1	none
CCOC(=O)N1CCN(CC(=O)Nc2ccc(Oc3ccccc3)cc2)CC1	CHOP inh 81.9, L major viab 97.1 (no result: WT yeast gro inh)
Cc1cccc(N=c2c([N+](=O)[O-])nn(-c3ccc(Cl)cc3)n2O)c1	L major viab 79
COc1ccccc1N1C(=O)C(Cl)=C(Nc2ccccc2O)C1=O	none
CC(=O)Nc1ccc(C(=O)OCc2ccc(Br)cc2)cc1	WT yeast gro inh 69.3
Cc1ccc(-c2nnn(CC(=O)N(Cc3cccs3)C(C(=O)NC(C)(C)C)c3ccco3)n2)o1 (centres undefined)	none
O=c1c2ccccc2nnn1Cc1ccc2ccccc2c1	none
Clc1cc(Sc2ccc(Br)cc2)nnc1-c1ccccc1	none
Cc1nn(CC2CC2)c(=O)n1-c1ccccc1	none
CC(C)n1c(O)c(N=NC(=O)c2ccccc2NS(=O)(=O)c2cccs2)c2ccccc21	none
O=C(NN1C(=O)C2CC=C(Cl)CC2C1=O)c1ccncc1 (centres undefined)	none
CCOC(=O)C(=CN=C(N)Nc1nc2ccccc2o1)C(=O)OCC	L major viab 56.0
CC1CCCCN1C(=O)Cn1c(=O)n(C2CCCCC2)c(=O)c2ccccc21 (centres undefined)	CHOP inh 82
S=C(NCc1ccccc1)N1CCN(Cc2ccc3c(c2)OCO3)CC1	WT yeast gro inh 60, L major viab 92
O=S(=O)(c1ccccc1)c1nc(Nc2ccccc2N2CCOCC2)sc1Cl	L major viab 56
COC(=O)NNC(=O)c1ccc(Cl)cc1Cl	none
CCC(OC(=O)c1nsc(Cl)c1Cl)C(=O)NC(C)(C)CC (centres undefined)	none
COc1cccc(NS(=O)(=O)c2cc(C)sc2C)c1	CHOP inh 75.5
COc1cccc(/C=N/n2c(-c3ccco3)nc3ccccc3c2=O)c1	none
COc1ccc(C2/C=C\CN(C(=O)c3ccccc3)[C@H](Cc3ccccc3)C(=O)N2Cc2ccc(F)cc2)cc1 (some centres undefined)	none (no result: RAM network inh, WT yeast gro inh, L major viab)
CCOc1ccc(Nc2nnc(Cc3ccc(OC)cc3)c(=O)[nH]2)cc1	none
CCCOc1ccc(/C=N/NC(=O)C2CCCN2S(=O)(=O)c2ccc(Cl)cc2)cc1 (centres undefined)	L major viab 59
COc1ccc(N2C(=O)C3CCCCC3C2=O)cc1NC(=O)c1ccccc1 (centres undefined)	none
COc1ccc(NS(=O)(=O)c2ccc(N3CCOCC3)c(NC(=O)c3ccco3)c2)cc1	none
C#Cc1ccc([C@@H]2C=C(C(=O)NC3CC3)O[C@H](OCCCCO)C2)cc1	none (no result: RAM network inh, WT yeast gro inh, L major viab)
CC1CCN(CCOc2cccc(Br)c2)CC1	L major viab 71
COc1cc(NC(=S)NC2CC(C)(C)NC(C)(C)C2)c(OC)cc1Cl	none
CCOC(=O)Nc1nnc(-c2ccccc2OC)s1	none
COCCNC(=O)/C(C#N)=C/c1ccc(-c2ccc(S(=O)(=O)N3CCOCC3)cc2)o1	L major viab 78
CCc1cccc(NC(=O)CCSCCC(=O)Nc2cccc(CC)c2)c1	RAM network inh 9.9
Cc1cc(Br)cn2cc(C(=O)O)nc12	none
O=C(N/N=C\c1ccc(-c2ccccc2[N+](=O)[O-])o1)C1COc2ccccc2O1 (centres undefined)	L major viab 51.6
CCN(CC)c1ccc(/C=N/NC(=O)c2ccco2)cc1	L major viab 50
COc1cc(/C=C2/S/C(=N/S(=O)(=O)c3ccccc3)NC2=O)c([N+](=O)[O-])cc1OC	RAM network inh 9.4
COc1ccc(OC)c(NC(=O)c2ccc(Cl)cc2)c1	none
CSC1=C(C#N)C(=O)NC(c2ccccc2O)S1 (centres undefined)	none (no result: RAM network inh, WT yeast gro inh, L major viab)
Cc1cc(N2CCN(C(=O)c3ccco3)CC2)n2nc(C)c(-c3ccccc3)c2n1	WT yeast gro inh 63
COc1cc(C2C=C(C34CC5CC(CC(C5)C3)C4)NC(=S)N2)cc(OC)c1OC (centres undefined)	none
Oc1ccccc1-c1cc(C(F)(F)F)nc(-c2ccccc2)n1	CHOP inh 73
N#CCCn1cc(C=O)c(-c2cccs2)n1	none
Cc1ccc(S(=O)(=O)Cc2ccc(C(=O)N3CCN(c4cc(C)ccc4C)CC3)o2)cc1	CHOP inh 95
Cn1c(=O)oc2cc(S(=O)(=O)NCc3ccccc3)ccc21	none
COc1cccc(C(=O)OCCN2CCCCC2)c1	none
CN(C)S(=O)(=O)c1ccc(C(=O)Nc2nc(-c3cccs3)cs2)cc1	none (no result: CHOP inh)
CCCCCCOC(=O)C(C#N)c1nc2ccccc2nc1N1CCN(C)CC1 (centres undefined)	L major viab 54.4
O=C(/C=C\c1ccccc1)Nc1ccc(NC(=O)c2ccco2)cc1	CHOP inh 95
Cc1ccc(N=Nc2c(O)c3ccccc3[nH]c2=O)c(S(=O)(=O)N(C)C)c1	none (no result: RAM network inh, WT yeast gro inh, L major viab)
